Measurements taken from PubChem BioAssay (NCATS).
Where “and” joins values, the source holds several entries; their conditions need not be identical. Equal entries are not always repeated. Inconclusive results are not listed. Calls of active or inactive are those of the source. The call rests on the fitted dose curve; in most records, active means well fitted curve in the direction sought with a large enough effect; inconclusive means small, poorly fitted or top-dose-only effect, or another doubt; inactive means no such curve, though single readings can be large; an effect the other way counts as inactive or inconclusive.

Assay: qHTS of pediatric cancer cell lines to identify multiple opportunities for drug repurposing: Confirmatory screen for U-2 OS cells (AID 1347122); further: nearly all actives have a fitted effect of over 65% in size;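 on activity change, negative = cytotoxicity: plate controls were DMSO for no effect and bortezomib for full effect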
Details: U-2 OS osteosarcoma cell viability; series mostly up to 45.9 µM; activity change, negative = cytotoxicity: at the top concentration
In short: (§1)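 Cells (500-1,000/well) rested 5 h, then received compounds for 48 h; metabolically active cells were measured by CellTiter-Glo luminescence. Final concentrations spanned up to 46 µM (MIPE, 11-point) or 0.59 nM-46 µM (NPC, 8-point) in primary screens, 11-point in follow-ups.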
Potency means the concentration at half of the fitted maximal effect.

| SMILES | activity change, negative = cytotoxicity | Potency |
| --- | --- | --- |
| CN1CCCC(n2nc(Cc3ccc(Cl)cc3)c3ccccc3c2=O)CC1 (stereo not given) | -4.87% (inactive) | – |
| COC(=O)Nc1nc2ccc(C(=O)c3ccccc3)cc2[nH]1 | – | 1.85 µM (active) |
| S=P(N1CC1)(N1CC1)N1CC1 | 7.73% (inactive) | – |
| O=C(NCC1CN(c2ccc(N3CCOCC3=O)cc2)C(=O)O1)c1ccc(Cl)s1 (stereo not given) | 8.63% (inactive) | – |
| CC1CC2C3CCC4=CC(=O)C=C[C@]4(C)[C@@]3(F)[C@@H](O)C[C@]2(C)[C@@]1(O)C(=O)CO (stereo not given in full) | 10% (inactive) | – |
| CS(=O)(=O)c1ccc([C@@H](O)[C@@H](CO)NC(=O)C(Cl)Cl)cc1 | 116% (inactive) | – |
| Nc1nc(=S)c2[nH]cnc2[nH]1 | – | 1.04 µM (active) and 928 nM (active) |
| CNCC[C@H](Oc1cccc2ccccc12)c1cccs1 | -12.6% (inactive) | – |
| Nc1nc(N)c2nc(CNc3ccc(C(=O)NC(CCC(=O)O)C(=O)O)cc3)cnc2n1 (stereo not given) | 27.7% (inactive) | – |
| CNNCc1ccc(C(=O)NC(C)C)cc1 | 15.1% (inactive) | – |
| Oc1c(Cl)cc(Cl)c2cccnc12 | – | 9.27 µM (active) |
| COc1cc(NCc2ccc3nc(N)nc(N)c3c2C)cc(OC)c1OC | -60.9% (inactive) | – |
| CNS(=O)(=O)CCc1ccc2[nH]cc(C3CCN(C)CC3)c2c1 | 9.96% (inactive) | – |

Assay: qHTS of pediatric cancer cell lines to identify multiple opportunities for drug repurposing: Confirmatory screen for Rh41 cells (AID 1347123);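 further: 48 h compound exposure; nearly all actives have a fitted effect of over 60% in size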;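 on activity change, negative = cytotoxic: plate controls were DMSO for no effect and bortezomib for full effect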
Details: Rh41 rhabdomyosarcoma cells, viability/cytotoxicity qHTS; series mostly up to 45.9 µM; activity change, negative = cytotoxic: at the top concentration
In short: as §1

| SMILES | Potency | activity change, negative = cytotoxic |
| --- | --- | --- |
| CN1CCCC(n2nc(Cc3ccc(Cl)cc3)c3ccccc3c2=O)CC1 (stereo not given) | 8.27 µM (active) | – |
| CCC(=O)O[C@]1(C(=O)SCF)[C@H](C)C[C@H]2[C@@H]3C[C@H](F)C4=CC(=O)C=C[C@]4(C)[C@@]3(F)[C@@H](O)C[C@@]21C | – | -64.9% (inactive) |
| CC1CC2C3CCC4=CC(=O)C=C[C@]4(C)[C@@]3(F)[C@@H](O)C[C@]2(C)[C@@]1(O)C(=O)CO (stereo not given in full) | – | -5.64% (inactive) |
| CS(=O)(=O)c1ccc([C@@H](O)[C@@H](CO)NC(=O)C(Cl)Cl)cc1 | – | -4.69% (inactive) |
| Nc1nc(=S)c2[nH]cnc2[nH]1 | 14.7 µM (active) and 13.1 µM (active) | – |
| CC(=O)[C@H]1CC[C@H]2[C@@H]3CCC4=CC(=O)CC[C@]4(C)[C@H]3CC[C@]12C | 18.5 µM (active) | – |
| COc1cc2nc(N3CCCN(C)CC3)nc(NC3CCN(Cc4ccccc4)CC3)c2cc1OC | 0.261 µM (active) | – |
| Nc1nc(N)c2nc(CNc3ccc(C(=O)NC(CCC(=O)O)C(=O)O)cc3)cnc2n1 (stereo not given) | – | 10.8% (inactive) |
| CNNCc1ccc(C(=O)NC(C)C)cc1 | – | 12% (inactive) |
| CO[C@@]12[C@H](COC(N)=O)C3=C(C(=O)C(C)=C(N)C3=O)N1C[C@@H]1N[C@@H]12 | 7.37 µM (active) | – |
| Oc1c(Cl)cc(Cl)c2cccnc12 | 14.7 µM (active) | – |
| CCc1c2c(nc3ccc(OC(=O)N4CCC(N5CCCCC5)CC4)cc13)-c1cc3c(c(=O)n1C2)COC(=O)[C@]3(O)CC | 4.14 µM (active) | – |
| CNS(=O)(=O)CCc1ccc2[nH]cc(C3CCN(C)CC3)c2c1 | – | -17.9% (inactive) |

Assay: qHTS of pediatric cancer cell lines to identify multiple opportunities for drug repurposing: Confirmatory screen for RD cells (AID 1347124);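 further: cells exposed to compound for 48 h before viability readout; nearly all actives have a fitted effect of over 65% in size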; on activity change, negative = cytotoxic: on the % scale 0 is the no-effect control and ±100 the full control effect
Details: RD rhabdomyosarcoma cell viability; series mostly up to 45.9 µM; activity change, negative = cytotoxic: at the top concentration
In short: as §1

| SMILES | activity change, negative = cytotoxic | Potency |
| --- | --- | --- |
| S=P(N1CC1)(N1CC1)N1CC1 | 6.78% (inactive) | – |
| O=C(NCC1CN(c2ccc(N3CCOCC3=O)cc2)C(=O)O1)c1ccc(Cl)s1 (stereo not given) | 12.8% (inactive) | – |
| CC1CC2C3CCC4=CC(=O)C=C[C@]4(C)[C@@]3(F)[C@@H](O)C[C@]2(C)[C@@]1(O)C(=O)CO (stereo not given in full) | 7.57% (inactive) | – |
| CS(=O)(=O)c1ccc([C@@H](O)[C@@H](CO)NC(=O)C(Cl)Cl)cc1 | 18.7% (inactive) | – |
| COc1cc2nc(N3CCCN(C)CC3)nc(NC3CCN(Cc4ccccc4)CC3)c2cc1OC | – | 0.657 µM (active) |
| CNNCc1ccc(C(=O)NC(C)C)cc1 | 19.2% (inactive) | – |
| Oc1c(Cl)cc(Cl)c2cccnc12 | – | 13.1 µM (active) |
| CNS(=O)(=O)CCc1ccc2[nH]cc(C3CCN(C)CC3)c2c1 | 1.2% (inactive) | – |

Assay: qHTS of pediatric cancer cell lines to identify multiple opportunities for drug repurposing: Confirmatory screen for Rh18 cells (AID 1347125); further: nearly all actives have a fitted effect of over 55% in size; on activity change, negative = cytotoxic: on the % scale 0 is the no-effect control and ±100 the full control effect
Details: Rh18 rhabdomyosarcoma cells, viability; series mostly up to 45.9 µM; activity change, negative = cytotoxic: at the top concentration
In short: as §1

| SMILES | activity change, negative = cytotoxic | Potency |
| --- | --- | --- |
| COC(=O)Nc1nc2ccc(C(=O)c3ccccc3)cc2[nH]1 | -10.3% (inactive) | – |
| S=P(N1CC1)(N1CC1)N1CC1 | -3.56% (inactive) | – |
| O=C(NCC1CN(c2ccc(N3CCOCC3=O)cc2)C(=O)O1)c1ccc(Cl)s1 (stereo not given) | -21.1% (inactive) | – |
| CC1CC2C3CCC4=CC(=O)C=C[C@]4(C)[C@@]3(F)[C@@H](O)C[C@]2(C)[C@@]1(O)C(=O)CO (stereo not given in full) | -2.75% (inactive) | – |
| CS(=O)(=O)c1ccc([C@@H](O)[C@@H](CO)NC(=O)C(Cl)Cl)cc1 | -5.83% (inactive) | – |
| Nc1nc(=S)c2[nH]cnc2[nH]1 | – | 13.1 µM (active) |
| CNCC[C@H](Oc1cccc2ccccc12)c1cccs1 | -21.4% (inactive) | – |
| CC(=O)[C@H]1CC[C@H]2[C@@H]3CCC4=CC(=O)CC[C@]4(C)[C@H]3CC[C@]12C | – | 23.3 µM (active) |
| Nc1nc(N)c2nc(CNc3ccc(C(=O)NC(CCC(=O)O)C(=O)O)cc3)cnc2n1 (stereo not given) | -5.24% (inactive) | – |
| N=C(N)c1ccc(OCCCCCOc2ccc(C(=N)N)cc2)cc1 | -17.1% (inactive) | – |
| CCc1c2c(nc3ccc(OC(=O)N4CCC(N5CCCCC5)CC4)cc13)-c1cc3c(c(=O)n1C2)COC(=O)[C@]3(O)CC | – | 16.5 µM (active) |
| CNS(=O)(=O)CCc1ccc2[nH]cc(C3CCN(C)CC3)c2c1 | 1.46% (inactive) | – |

Assay: qHTS of pediatric cancer cell lines to identify multiple opportunities for drug repurposing: Confirmatory screen for Rh30 cells (AID 1347126); further: nearly all actives have a fitted effect of over 55% in size; on activity change, negative = cytotoxic: on the % scale 0 is the no-effect control and ±100 the full control effect
Details: Rh30 rhabdomyosarcoma cell viability; series mostly up to 45.9 µM; activity change, negative = cytotoxic: at the top concentration
In short: as §1

| SMILES | activity change, negative = cytotoxic | Potency |
| --- | --- | --- |
| CN1CCCC(n2nc(Cc3ccc(Cl)cc3)c3ccccc3c2=O)CC1 (stereo not given) | -17% (inactive) | – |
| COC(=O)Nc1nc2ccc(C(=O)c3ccccc3)cc2[nH]1 | 22.9% (inactive) | – |
| S=P(N1CC1)(N1CC1)N1CC1 | -3.7% (inactive) | – |
| O=C(NCC1CN(c2ccc(N3CCOCC3=O)cc2)C(=O)O1)c1ccc(Cl)s1 (stereo not given) | 5.98% (inactive) | – |
| CS(=O)(=O)c1ccc([C@@H](O)[C@@H](CO)NC(=O)C(Cl)Cl)cc1 | 10.3% (inactive) | – |
| CNCC[C@H](Oc1cccc2ccccc12)c1cccs1 | 11.5% (inactive) | – |
| COc1cc2nc(N3CCCN(C)CC3)nc(NC3CCN(Cc4ccccc4)CC3)c2cc1OC | – | 0.147 µM (active) |
| Nc1nc(N)c2nc(CNc3ccc(C(=O)NC(CCC(=O)O)C(=O)O)cc3)cnc2n1 (stereo not given) | 0% (inactive) | – |
| CNNCc1ccc(C(=O)NC(C)C)cc1 | 21.3% (inactive) | – |
| CO[C@@]12[C@H](COC(N)=O)C3=C(C(=O)C(C)=C(N)C3=O)N1C[C@@H]1N[C@@H]12 | – | 9.27 µM (active) |
| Oc1c(Cl)cc(Cl)c2cccnc12 | – | 18.5 µM (active) |
| COc1cc(NCc2ccc3nc(N)nc(N)c3c2C)cc(OC)c1OC | – | 4.65 µM (active) |
| CCc1c2c(nc3ccc(OC(=O)N4CCC(N5CCCCC5)CC4)cc13)-c1cc3c(c(=O)n1C2)COC(=O)[C@]3(O)CC | – | 5.85 µM (active) |
| CNS(=O)(=O)CCc1ccc2[nH]cc(C3CCN(C)CC3)c2c1 | 0.543% (inactive) | – |
